The record followed here is PubChem BioAssay (NCI).

Molecules are shown by their SMILES. Compounds without any hit were thinned out: in the full panel of roughly 83,000, 20% have a hit.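 Activity criterion: percent growth below 10, measured after cells in 96-well plates were exposed to a single compound concentration for 48 hours.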 Unmarked numbers belong to inactive results. Active and inactive are the calls of the source.

In the test the test system is MDA-MB-468 breast. The experiment in a line: NCI-60 one-dose screen, 48 h (100 = growth as untreated, 0 = no growth, -100 = all killed). Particulars: 10 µM unless noted.
Turning to `Cc1ccc(C)n1-c1ccsc1C(=O)NNC(=O)C(Cl)Cl`, the growth was 103%. Consider `O=C(CSc1nnc(-c2cc3c([nH]c4ccccc43)c(-c3cccc(O)c3)n2)n1-c1ccccc1)c1ccccc1`, for which the growth is 63%. Take `CCNC1(NC#N)CCCCC1`: the growth is 101%. The result for `COc1ccc(CN(c2ccc(C)cc2)C2OC(=O)c3ccccc32)cc1OC` (stereo not given) reads 90.2%; that for `C[N+](C)(C/C=C/c1ccccc1)Cc1ccccc1`, 78.8%; that for `COc1ccc(Oc2ccccc2NC(=O)CNC(=O)c2cccc3ccccc23)cc1`, 23.7% [5 µM]. The result for `CSCCC1NC(=O)C(C(C)=Nc2ccccc2)=C1O` (stereo not given) reads 109%; that for `O=C(Nc1ccc(Br)cc1)Nc1nc2ccc([N+](=O)[O-])cc2s1`, -29% (active); that for `CC(=O)OC[C@]12CC[C@@H](c3cn(Cc4ccc(Cn5cc([C@@H]6CC[C@]7(COC(C)=O)CC[C@]8(C)[C@H](CC[C@@H]9[C@@]%10(C)CC[C@H](OC(C)=O)C(C)(C)[C@@H]%10CC[C@]98C)[C@@H]67)nn5)cc4)nn3)[C@@H]1[C@H]1CC[C@@H]3[C@@]4(C)CC[C@H](OC(C)=O)C(C)(C)[C@@H]4CC[C@@]3(C)[C@]1(C)CC2`, 102%. `COc1ccc(C(O)c2cc3c(N)c(C(=O)Nc4cccc(Cl)c4C)sc3nc2C)cc1` (stereo not given): the growth was 8.74% (active). In the case of `C/C(=N/NC(N)=S)C(=O)O`, the growth is 39.2%. For the compound `O=C(NCCCNC(=O)OCc1ccc2c(Br)cc(Br)c(O)c2n1)OCc1ccc2c(Br)cc(Br)c(O)c2n1`, the growth is -72% (active).

As to `C=C(C)[C@@H]1CCC[C@]2(C(=O)OC)CC[C@]3(C)[C@@H](CC[C@@H]4[C@@]5(C)CCCNC(C)(C)[C@@H]5CC[C@]43C)[C@@H]12`, the growth was 65.3%.

Turning to `O=C1NC(=O)/C(=C/c2ccc(Cl)cc2Cl)N1`, the growth is 130%. For the compound `COc1ccc(/C=C/C(=O)c2ccc(NC(=O)CSc3nnc(-c4cc(OC)c(OC)c(OC)c4)o3)cc2)cc1`, the growth was -60.5% (active).

With `CN1CSC(=S)N(Cc2ccccc2)C1`, the growth is 7.55% (active). With `Cc1ccc(S(=O)(=O)NC(=O)n2cc(-c3ccncc3)c(-c3ccc(Cl)c(O)c3)n2)cc1`, the growth was 101%.

For the compound `COc1ccc(-c2nc3ccc(Cc4ccc5nc(-c6ccc(OC)cc6)[nH]c5c4)cc3[nH]2)cc1`, the growth was -20.2% (active).

As for `O=C(c1ccc(-c2ccccc2)cc1)c1ccc([N+](=O)[O-])cc1`, the growth is 108%. As to `O=[N+]([O-])c1cc(NS(=O)(=O)c2ccccc2)ccc1NS(=O)(=O)c1ccccc1`, the growth was 92.9%. The figure for `COc1cccc(NC(=O)Cn2cc3c(=O)oc4ccccc4c3n2)c1` is 101%; for `CCN(CC)c1ccc(/C=N/NC(=O)c2ccc(NS(C)(=O)=O)cc2)cc1` it is 20.2%.

In the case of `[2H]c1nc(Nc2ncc3cc(C(=O)N(C)C)n(C4CCCC4)c3n2)c([2H])c([2H])c1N1C([2H])([2H])C([2H])([2H])NC([2H])([2H])C1([2H])[2H]`, the growth is 89%. As to `N#Cc1c(N)nc(-c2cc(F)cc(C(F)(F)F)c2)nc1-c1ccccc1F`, the growth was 62.8%.

Take `N#Cc1c(-c2ccc(Br)cc2)nc2c(N=Nc3ccc(S(N)(=O)=O)cc3)c(N)nn2c1N`: the growth was 23.6%. With `O=C(Nc1cccc2cccnc12)c1cc(C(=O)c2ccc(Cl)cc2)n2ccc(-c3ccncc3)cc12`, the growth is 108%.

For `Nc1nc(Nc2cc(Cl)cc(Cl)c2)nn1S(=O)(=O)c1ccc2ccccc2c1`, the growth is 66.3%. Consider `Cc1nc2ccccc2c(/C=C/c2ccc(F)cc2)c1C(N)=O`, for which the growth is 107%. Take `C=C(C)[C@@H]1CC[C@]2(COCCC#N)CC[C@]3(C)[C@H](CC[C@@H]4[C@@]5(C)Cc6c([nH]c7ccccc67)C(C)(C)[C@@H]5CC[C@]43C)[C@@H]12`: the growth is 115%. The result for `NS(=O)(=O)c1ccc(-n2cc(CC=O)nn2)cc1` reads 102%.

For `CC(=O)O[C@H]1CC[C@@]2(C)C(=CC[C@@H]3[C@@H]2CC[C@]2(C)C(=O)N(O)C(=O)C[C@@H]32)C1`, the growth was 83.6%.

With `Cc1ccc(N)c(O)c1`, the growth was 78.7%. The result for `N#CC(=C1SCS1)[N+](=O)[O-]` reads -4.62% (active); that for `COc1ccc(S(=O)(=O)N(Cc2ccc3c(n2)C=CC(C)(C)O3)C2CCC2)cc1OC`, -8.27% (active); that for `CC(C)n1c(/C=C/[C@@H](O)C[C@@H](O)CC(=O)O)c(-c2ccc(F)cc2)c2ccccc21`, 81.7%.
